Test results taken from PMC7862700, “An all-to-all approach to the identification of sequence-specific readers for epigenetic DNA modifications on cytosine”.

Legend:
Assay in all cases: DAPPL (digital affinity profiling via proximity ligation, sequencing); 10 mM Tris-HCl pH 7.5, 50 mM NaCl, 1 mM DTT, 4% glycerol, room temperature, 30 min; GST-TFs on glutathione beads, 16-mer random dsDNA library, 0.1% formaldehyde crosslink after washing; high values mean tight binding
Conditions in all cases: protein: recombinant; tags: N-terminal GST; dsDNA, one strand shown
ERG = molecular target: T1, ERG (Homo sapiens, UniProt P11308 1-479)
T1 sequence: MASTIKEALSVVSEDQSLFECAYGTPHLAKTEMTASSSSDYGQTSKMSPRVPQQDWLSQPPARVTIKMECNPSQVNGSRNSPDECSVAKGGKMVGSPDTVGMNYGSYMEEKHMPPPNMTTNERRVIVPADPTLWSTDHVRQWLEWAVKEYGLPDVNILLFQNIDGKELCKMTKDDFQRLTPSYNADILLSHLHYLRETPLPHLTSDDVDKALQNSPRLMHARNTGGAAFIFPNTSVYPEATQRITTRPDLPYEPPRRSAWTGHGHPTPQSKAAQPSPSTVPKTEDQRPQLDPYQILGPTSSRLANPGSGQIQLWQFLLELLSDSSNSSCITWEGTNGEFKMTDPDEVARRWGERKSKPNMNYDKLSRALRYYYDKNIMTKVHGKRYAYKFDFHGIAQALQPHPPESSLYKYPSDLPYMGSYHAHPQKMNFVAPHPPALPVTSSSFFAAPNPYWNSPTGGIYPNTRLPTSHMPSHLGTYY
In short: (§1)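 A tag-only sample was pooled with DNA-barcoded human transcription factors that had been expressed in yeast as GST fusions and captured on glutathione beads. The pools were incubated for 30 min at room temperature with 200 nmole of a random double-stranded 16-mer DNA library in Tris/NaCl/DTT/glycerol buffer, then washed, crosslinked with 0.1% formaldehyde, proximity-ligated (BsaI/T4 ligase, 1 h, 37 °C), PCR-amplified and sequenced on an Illumina NextSeq500. Binding signal is each hexamer's read frequency for a factor divided by its frequency for the tag-only sample.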

ELF1 = ELF1 (Homo sapiens, UniProt P32519 1-619)
Chain of ELF1 (P32519 whole entry): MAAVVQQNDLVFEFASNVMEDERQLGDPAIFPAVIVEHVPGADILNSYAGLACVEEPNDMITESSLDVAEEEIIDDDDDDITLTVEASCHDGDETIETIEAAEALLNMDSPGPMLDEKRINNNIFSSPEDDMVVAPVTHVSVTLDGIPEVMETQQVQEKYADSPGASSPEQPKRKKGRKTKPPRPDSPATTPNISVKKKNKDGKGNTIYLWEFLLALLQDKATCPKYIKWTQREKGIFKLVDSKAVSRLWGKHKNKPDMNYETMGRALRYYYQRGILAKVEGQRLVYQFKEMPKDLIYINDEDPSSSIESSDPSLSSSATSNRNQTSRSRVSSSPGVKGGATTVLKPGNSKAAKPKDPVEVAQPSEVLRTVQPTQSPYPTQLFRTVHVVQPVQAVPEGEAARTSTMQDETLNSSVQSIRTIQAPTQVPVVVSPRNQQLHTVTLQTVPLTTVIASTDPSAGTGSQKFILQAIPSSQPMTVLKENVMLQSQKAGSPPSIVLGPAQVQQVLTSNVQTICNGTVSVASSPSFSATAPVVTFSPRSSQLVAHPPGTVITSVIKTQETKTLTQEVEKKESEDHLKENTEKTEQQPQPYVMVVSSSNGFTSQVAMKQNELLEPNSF
In short: as §1

EHF = molecular target: T2, EHF (Homo sapiens, UniProt Q9NZC4 1-300)
T2 sequence: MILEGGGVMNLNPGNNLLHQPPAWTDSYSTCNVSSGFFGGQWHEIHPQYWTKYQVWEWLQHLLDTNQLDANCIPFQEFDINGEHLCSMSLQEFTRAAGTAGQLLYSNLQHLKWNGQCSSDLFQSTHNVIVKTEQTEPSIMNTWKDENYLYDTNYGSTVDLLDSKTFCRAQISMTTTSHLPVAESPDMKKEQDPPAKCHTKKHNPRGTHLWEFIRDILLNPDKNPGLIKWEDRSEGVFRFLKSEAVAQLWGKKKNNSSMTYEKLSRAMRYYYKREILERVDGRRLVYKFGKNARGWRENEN
In short: as §1

SPIB = SPIB (Homo sapiens, UniProt Q01892 1-262)
Chain of SPIB (Q01892 whole entry): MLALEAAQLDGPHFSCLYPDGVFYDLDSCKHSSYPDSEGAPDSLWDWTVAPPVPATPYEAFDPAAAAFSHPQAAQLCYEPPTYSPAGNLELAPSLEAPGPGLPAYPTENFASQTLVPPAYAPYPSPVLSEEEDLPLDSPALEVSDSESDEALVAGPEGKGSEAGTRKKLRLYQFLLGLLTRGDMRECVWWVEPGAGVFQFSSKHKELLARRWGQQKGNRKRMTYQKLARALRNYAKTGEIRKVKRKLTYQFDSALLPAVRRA
In short: as §1

FEV = molecular target: T3, FEV (Homo sapiens, UniProt Q99581 1-238)
T3 sequence: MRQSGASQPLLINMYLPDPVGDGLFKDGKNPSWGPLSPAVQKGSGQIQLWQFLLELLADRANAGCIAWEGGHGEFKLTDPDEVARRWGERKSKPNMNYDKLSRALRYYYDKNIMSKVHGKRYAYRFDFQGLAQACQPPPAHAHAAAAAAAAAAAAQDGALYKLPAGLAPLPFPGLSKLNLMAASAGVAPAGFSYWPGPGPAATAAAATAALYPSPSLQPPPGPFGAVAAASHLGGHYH
In short: as §1

ETV5 = ETV5 (Homo sapiens, UniProt P41161 1-510)
Chain of ETV5 (P41161 whole entry): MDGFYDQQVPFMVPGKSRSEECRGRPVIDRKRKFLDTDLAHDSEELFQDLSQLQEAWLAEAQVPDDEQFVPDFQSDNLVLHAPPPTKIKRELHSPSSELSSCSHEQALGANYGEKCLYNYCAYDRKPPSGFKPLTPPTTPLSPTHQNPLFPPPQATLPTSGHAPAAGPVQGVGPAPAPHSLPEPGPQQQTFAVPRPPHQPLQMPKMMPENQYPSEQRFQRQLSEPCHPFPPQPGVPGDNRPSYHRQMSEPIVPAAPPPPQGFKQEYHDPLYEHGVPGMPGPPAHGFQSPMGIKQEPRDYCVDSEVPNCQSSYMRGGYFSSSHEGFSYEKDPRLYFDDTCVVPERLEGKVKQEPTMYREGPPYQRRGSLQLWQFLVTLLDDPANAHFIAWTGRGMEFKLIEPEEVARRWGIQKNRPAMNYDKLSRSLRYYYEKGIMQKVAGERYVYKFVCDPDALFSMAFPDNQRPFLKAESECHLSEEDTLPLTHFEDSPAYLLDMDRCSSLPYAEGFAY
In short: as §1

ELK4 = molecular target: T4, ELK4 (Homo sapiens, UniProt P28324-2 1-405)
T4 sequence: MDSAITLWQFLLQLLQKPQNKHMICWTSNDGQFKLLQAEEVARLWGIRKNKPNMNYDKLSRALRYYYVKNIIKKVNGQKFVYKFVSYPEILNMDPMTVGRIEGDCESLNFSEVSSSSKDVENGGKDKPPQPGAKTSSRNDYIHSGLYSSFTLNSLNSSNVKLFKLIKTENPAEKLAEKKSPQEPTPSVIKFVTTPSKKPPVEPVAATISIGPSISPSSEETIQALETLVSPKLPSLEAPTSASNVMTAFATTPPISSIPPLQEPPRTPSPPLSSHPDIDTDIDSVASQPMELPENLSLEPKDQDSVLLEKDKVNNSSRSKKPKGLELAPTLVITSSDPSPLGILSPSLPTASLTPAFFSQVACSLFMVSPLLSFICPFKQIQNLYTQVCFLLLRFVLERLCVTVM
In short: as §1

ETV2 = molecular target: T5, ETV2 (Homo sapiens, UniProt O00321 1-342)
T5 sequence: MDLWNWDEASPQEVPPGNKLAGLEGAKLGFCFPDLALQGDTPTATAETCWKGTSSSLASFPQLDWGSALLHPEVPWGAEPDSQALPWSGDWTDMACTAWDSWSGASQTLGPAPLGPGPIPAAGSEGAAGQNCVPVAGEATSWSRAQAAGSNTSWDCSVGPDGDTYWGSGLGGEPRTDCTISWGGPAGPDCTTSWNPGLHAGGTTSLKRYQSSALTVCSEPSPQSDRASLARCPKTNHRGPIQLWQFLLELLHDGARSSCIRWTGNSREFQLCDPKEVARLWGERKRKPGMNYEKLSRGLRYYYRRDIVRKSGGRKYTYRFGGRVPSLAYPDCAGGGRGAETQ
In short: as §1

ELF3 = molecular target: T6, ELF3 (Homo sapiens, UniProt P78545 1-371)
T6 sequence: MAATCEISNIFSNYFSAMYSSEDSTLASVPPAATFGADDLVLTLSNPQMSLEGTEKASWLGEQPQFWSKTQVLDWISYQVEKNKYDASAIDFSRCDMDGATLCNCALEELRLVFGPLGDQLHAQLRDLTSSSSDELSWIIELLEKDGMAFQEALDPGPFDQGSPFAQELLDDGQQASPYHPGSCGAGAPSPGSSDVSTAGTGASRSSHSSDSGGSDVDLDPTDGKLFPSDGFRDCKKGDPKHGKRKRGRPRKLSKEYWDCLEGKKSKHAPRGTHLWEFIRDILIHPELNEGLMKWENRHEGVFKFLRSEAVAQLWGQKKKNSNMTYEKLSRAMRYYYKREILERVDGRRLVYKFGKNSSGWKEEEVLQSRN
In short: as §1

ERF = molecular target: T7, ERF (Homo sapiens, UniProt P50548 1-548)
T7 sequence: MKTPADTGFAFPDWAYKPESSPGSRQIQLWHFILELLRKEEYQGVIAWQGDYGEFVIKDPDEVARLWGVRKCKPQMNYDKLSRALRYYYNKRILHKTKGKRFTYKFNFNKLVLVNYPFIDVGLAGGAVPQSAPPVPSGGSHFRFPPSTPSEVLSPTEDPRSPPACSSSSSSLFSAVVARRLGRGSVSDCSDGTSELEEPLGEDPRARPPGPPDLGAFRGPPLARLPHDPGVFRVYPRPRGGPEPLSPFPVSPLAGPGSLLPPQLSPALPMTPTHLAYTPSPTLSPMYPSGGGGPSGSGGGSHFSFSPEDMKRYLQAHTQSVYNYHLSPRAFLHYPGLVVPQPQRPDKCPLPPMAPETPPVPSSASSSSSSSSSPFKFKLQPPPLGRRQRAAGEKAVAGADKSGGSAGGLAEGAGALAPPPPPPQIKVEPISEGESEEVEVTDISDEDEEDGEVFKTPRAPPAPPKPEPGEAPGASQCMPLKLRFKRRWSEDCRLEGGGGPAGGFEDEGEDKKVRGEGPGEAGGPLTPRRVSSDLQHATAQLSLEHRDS
In short: as §1

ETV3L = molecular target: T8, ETV3L (Homo sapiens, UniProt Q6ZN32 1-361)
T8 sequence: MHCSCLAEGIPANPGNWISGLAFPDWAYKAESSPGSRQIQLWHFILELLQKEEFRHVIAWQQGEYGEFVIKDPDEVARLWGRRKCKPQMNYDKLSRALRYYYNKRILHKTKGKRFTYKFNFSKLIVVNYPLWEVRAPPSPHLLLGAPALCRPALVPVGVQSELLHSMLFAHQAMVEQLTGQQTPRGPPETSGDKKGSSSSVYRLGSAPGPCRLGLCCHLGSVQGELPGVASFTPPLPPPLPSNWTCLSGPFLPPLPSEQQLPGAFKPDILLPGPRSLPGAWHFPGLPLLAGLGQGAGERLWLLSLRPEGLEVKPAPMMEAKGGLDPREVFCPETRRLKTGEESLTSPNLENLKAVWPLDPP
In short: as §1

ETS2 = molecular target: T9, ETS2 (Homo sapiens, UniProt P15036 1-469)
T9 sequence: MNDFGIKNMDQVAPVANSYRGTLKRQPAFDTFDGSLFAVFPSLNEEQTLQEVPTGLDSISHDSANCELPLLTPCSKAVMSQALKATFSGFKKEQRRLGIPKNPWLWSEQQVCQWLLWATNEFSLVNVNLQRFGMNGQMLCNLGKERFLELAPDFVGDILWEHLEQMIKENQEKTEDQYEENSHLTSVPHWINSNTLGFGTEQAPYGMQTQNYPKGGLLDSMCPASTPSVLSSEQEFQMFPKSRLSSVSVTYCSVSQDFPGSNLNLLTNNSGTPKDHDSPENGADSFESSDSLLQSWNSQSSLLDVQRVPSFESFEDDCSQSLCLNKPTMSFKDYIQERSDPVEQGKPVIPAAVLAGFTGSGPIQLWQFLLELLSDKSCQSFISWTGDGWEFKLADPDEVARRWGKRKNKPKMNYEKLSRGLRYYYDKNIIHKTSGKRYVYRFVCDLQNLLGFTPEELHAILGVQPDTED
In short: as §1

SPDEF = molecular target: T10, SPDEF (Homo sapiens, UniProt O95238 1-335)
T10 sequence: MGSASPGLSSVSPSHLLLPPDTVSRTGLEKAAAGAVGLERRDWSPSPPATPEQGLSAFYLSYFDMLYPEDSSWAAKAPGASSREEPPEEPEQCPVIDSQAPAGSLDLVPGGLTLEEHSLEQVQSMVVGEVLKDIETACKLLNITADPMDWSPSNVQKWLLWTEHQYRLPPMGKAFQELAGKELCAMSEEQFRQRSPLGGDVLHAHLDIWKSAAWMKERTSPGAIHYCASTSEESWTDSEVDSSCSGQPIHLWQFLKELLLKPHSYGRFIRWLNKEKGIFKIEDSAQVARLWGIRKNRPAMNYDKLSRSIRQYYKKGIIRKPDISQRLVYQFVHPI
In short: as §1

ETV7 = molecular target: T11, ETV7 (Homo sapiens, UniProt Q9Y603 1-341)
T11 sequence: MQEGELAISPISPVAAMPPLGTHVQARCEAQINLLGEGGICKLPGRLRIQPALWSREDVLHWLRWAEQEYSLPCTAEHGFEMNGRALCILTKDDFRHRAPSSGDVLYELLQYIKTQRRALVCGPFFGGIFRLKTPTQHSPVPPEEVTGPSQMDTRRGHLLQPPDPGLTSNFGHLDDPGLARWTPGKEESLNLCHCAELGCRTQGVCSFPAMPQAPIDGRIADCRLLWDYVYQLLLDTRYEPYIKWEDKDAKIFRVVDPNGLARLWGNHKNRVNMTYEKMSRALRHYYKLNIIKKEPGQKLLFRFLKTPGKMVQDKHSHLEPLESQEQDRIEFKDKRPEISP
In short: as §1

ETV3 = molecular target: T12, ETV3 (Homo sapiens, UniProt P41162-2 1-143)
T12 sequence: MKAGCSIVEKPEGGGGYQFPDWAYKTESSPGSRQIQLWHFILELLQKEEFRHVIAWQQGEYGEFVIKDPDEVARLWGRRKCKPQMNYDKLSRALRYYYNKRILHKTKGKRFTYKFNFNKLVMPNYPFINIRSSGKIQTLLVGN
In short: as §1

ETV6 = ETV6 (Homo sapiens, UniProt P41212 1-452)
Chain of ETV6 (P41212 whole entry): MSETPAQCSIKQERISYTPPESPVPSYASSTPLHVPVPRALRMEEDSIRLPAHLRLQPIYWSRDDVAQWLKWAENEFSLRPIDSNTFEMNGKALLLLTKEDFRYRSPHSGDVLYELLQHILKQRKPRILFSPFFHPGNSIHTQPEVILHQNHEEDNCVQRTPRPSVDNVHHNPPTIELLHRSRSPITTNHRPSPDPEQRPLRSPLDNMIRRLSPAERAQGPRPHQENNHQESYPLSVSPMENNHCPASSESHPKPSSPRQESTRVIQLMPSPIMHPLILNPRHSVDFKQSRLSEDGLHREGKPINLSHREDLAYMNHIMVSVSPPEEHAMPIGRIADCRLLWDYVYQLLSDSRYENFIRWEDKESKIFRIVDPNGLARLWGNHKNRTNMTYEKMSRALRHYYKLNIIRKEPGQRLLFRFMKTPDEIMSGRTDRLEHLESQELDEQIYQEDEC
In short: as §1

TGGCTG
binding signal (ERG): 1.04 fold enrichment (6-mer frequency, TF over GST control) | binding signal (ELF1): 1.06 fold enrichment (6-mer frequency, TF over GST control) | binding signal (EHF): 1.23 fold enrichment (6-mer frequency, TF over GST control) | binding signal (SPIB): 1.01 fold enrichment (6-mer frequency, TF over GST control) | binding signal (FEV): 1.04 fold enrichment (6-mer frequency, TF over GST control) | binding signal (ETV5): 1.08 fold enrichment (6-mer frequency, TF over GST control) | binding signal (ELK4): 1.24 fold enrichment (6-mer frequency, TF over GST control) | binding signal (ETV2): 1.26 fold enrichment (6-mer frequency, TF over GST control) | binding signal (ELF3): 1 fold enrichment (6-mer frequency, TF over GST control) | binding signal (ERF): 1.17 fold enrichment (6-mer frequency, TF over GST control) | binding signal (ETV3L): 1.09 fold enrichment (6-mer frequency, TF over GST control) | binding signal (ETS2): 1.05 fold enrichment (6-mer frequency, TF over GST control) | binding signal (SPDEF): 1.01 fold enrichment (6-mer frequency, TF over GST control) | binding signal (ETV7): 1.07 fold enrichment (6-mer frequency, TF over GST control) | binding signal (ETV3): 1 fold enrichment (6-mer frequency, TF over GST control) | binding signal (ETV6): 1.02 fold enrichment (6-mer frequency, TF over GST control)
